Targets with a hit are over-represented here; the source holds about 8,800 in all. About 0.5% of all pairs of compound and target were hits.
What was measured:
Assay in all cases: log2 fold change, soluble protein after heating vs DMSO (PISA); higher = thermal stabilisation; K562 lysate, 10 uM; active = over 0.2 and 3.5 SD of the protein, either way, in both replicates (recomputed)
[1] = compound: C1=CC=C(C=C1)[C@H](COC2=CC3=C(C=C2)NC(=O)N3)NC(=O)C4=CC=CN(C4=O)CC5=CC(=C(C=C5)F)F
How it was run: (§1)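 Dounce homogenisation of K562 pellets in PBS pH 7.4 with 1 mM MgCl2 produced a crude extract, used at 1 mg/mL protein. Exposure to 10 μM compound lasted 30 min, and aliquots were then heated for 3 min across 48°C-58°C, pooled and brought to 0.5% NP-40 at 4°C. The supernatant after 21,000xg for 90 min was quantified by TMTpro 16plex LC-MS/MS with channel sums equalised. Duplicate values are given as log-two fold change in thermal stability relative to solvent controls.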

[2] = compound: CC1=C(SC2=C1C(=N[C@H](C3=NN=C(N32)C)CC(=O)N)C4=CC=C(C=C4)Cl)C
How it was run: as §1

[3] = compound: CC1=C2C(=CC=C1)N=C(N(C2=O)C3=CC=CC=C3C)CN4C=NC5=C(N=CN=C54)N
How it was run: as §1

[4] = compound: Cc1sc2c(c1C)C(c1ccc(Cl)cc1)=N[C@@H](CC(=O)OC(C)(C)C)c1nnc(C)n1-2
How it was run: as §1

[5] = compound: c1ccc([C@@H]2C[C@H]2NC2CCNCC2)cc1
How it was run: as §1

Measured: log2 fold change

SASS6 (UniProt Q6UVJ0)
Chain of UniProt Q6UVJ0 (Q6UVJ0 whole entry, looked up): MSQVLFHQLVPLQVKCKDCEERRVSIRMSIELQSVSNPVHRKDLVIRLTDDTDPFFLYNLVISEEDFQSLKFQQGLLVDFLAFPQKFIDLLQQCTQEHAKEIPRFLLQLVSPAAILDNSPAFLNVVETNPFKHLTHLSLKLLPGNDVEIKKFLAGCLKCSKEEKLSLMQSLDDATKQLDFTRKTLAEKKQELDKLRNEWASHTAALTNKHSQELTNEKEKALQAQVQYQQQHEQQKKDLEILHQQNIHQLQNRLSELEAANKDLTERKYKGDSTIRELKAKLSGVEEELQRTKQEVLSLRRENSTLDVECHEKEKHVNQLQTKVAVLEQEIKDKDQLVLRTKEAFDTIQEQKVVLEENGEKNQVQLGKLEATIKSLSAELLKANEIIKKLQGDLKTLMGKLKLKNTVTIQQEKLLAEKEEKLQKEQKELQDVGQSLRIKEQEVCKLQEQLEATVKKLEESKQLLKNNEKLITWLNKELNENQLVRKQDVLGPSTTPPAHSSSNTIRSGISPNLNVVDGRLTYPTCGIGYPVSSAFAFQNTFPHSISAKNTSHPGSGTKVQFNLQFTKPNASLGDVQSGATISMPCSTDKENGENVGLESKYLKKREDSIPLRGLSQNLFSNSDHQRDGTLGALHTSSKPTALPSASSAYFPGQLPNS
inactive: [1] -0.01 | [2] 0.028 | [3] 0 | [4] 0.021 | [5] 0.037

RAB3IL1 (UniProt E9PK89)
inactive: [1] -0.109 | [2] 0.057 | [3] 0.014 | [4] -0.189 | [5] -0.006

RAB5IF isoform 5 (UniProt Q9BUV8)
Chain of UniProt Q9BUV8 (Q9BUV8 whole entry, looked up): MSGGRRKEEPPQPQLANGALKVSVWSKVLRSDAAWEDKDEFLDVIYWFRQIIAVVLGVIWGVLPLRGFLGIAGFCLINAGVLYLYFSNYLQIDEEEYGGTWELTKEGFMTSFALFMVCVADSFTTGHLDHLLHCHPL
inactive: [1] 0.01 | [2] -0.096 | [3] 0.019 | [4] -0.085 | [5] 0.364

RARS (UniProt P54136)
Chain of UniProt P54136 (P54136 whole entry, looked up): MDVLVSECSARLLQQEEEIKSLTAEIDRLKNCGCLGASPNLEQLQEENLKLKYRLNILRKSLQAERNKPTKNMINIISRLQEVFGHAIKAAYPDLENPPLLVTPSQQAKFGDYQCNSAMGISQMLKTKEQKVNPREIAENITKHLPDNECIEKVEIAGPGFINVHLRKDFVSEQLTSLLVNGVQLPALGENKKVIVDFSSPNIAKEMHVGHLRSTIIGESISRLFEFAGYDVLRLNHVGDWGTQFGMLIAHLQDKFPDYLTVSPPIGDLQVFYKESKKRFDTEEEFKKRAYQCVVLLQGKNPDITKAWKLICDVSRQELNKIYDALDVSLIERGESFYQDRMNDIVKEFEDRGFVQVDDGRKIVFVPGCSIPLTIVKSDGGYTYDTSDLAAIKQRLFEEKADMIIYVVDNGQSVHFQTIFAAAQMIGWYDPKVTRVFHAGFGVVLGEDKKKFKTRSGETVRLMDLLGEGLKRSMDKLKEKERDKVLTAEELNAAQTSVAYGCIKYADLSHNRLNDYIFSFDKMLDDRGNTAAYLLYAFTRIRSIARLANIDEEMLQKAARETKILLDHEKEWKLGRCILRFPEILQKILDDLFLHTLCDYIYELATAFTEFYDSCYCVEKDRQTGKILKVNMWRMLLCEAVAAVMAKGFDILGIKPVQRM
inactive: [1] -0.014 | [2] 0.038 | [3] 0.024 | [4] 0.028 | [5] 0.091

RPL8 (UniProt P62917)
inactive: [1] -0.012 | [2] -0.036 | [3] -0.031 | [4] 0.066 | [5] 0.032

RABL3 (UniProt Q5HYI8)
Chain of UniProt Q5HYI8 (Q5HYI8 whole entry, looked up): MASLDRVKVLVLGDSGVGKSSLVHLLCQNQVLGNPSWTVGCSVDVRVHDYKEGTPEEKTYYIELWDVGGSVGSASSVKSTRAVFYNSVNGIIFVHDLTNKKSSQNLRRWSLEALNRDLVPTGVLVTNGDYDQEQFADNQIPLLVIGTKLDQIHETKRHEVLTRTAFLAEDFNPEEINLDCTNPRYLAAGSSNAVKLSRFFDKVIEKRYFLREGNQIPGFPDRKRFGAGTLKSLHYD
inactive: [1] -0.044 | [2] -0.021 | [3] 0.004 | [4] 0.017 | [5] 0.03

RAP1B (UniProt P61224)
Chain of UniProt P61224 (P61224 whole entry, looked up): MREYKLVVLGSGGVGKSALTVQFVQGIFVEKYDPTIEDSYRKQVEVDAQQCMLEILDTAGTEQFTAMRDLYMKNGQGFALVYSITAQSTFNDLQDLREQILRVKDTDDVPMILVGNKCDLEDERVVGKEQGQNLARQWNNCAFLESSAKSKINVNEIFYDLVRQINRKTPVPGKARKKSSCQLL
inactive: [1] 0.006 | [2] -0.023 | [3] 0.032 | [4] 0.055 | [5] 0.02

RPS18 (UniProt P62269)
inactive: [1] -0.009 | [2] 0.046 | [3] 0.024 | [4] -0.003 | [5] -0.075

From the supplement of paper PMC10849652
